# Source: the supplement of paper PMC11417369
# In all, about 25,000 sequences were measured (“ln(normalized median fluorescence intensity)”: median about 9.3, highest 2% from about 10 on). This is one part of a sample in which the highest values are shown more often than they occur.
# System: PF3D7_0420300 AP2 domain 1 (GST-tagged)
# Assay: gcPBM binding intensity (ln(normalized median fluorescence intensity)); higher = stronger DNA binding
# How it was run: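 GST-tagged P. falciparum DNA-binding domains produced in E. coli were incubated for 1 h on an Agilent 4 × 180k array of primer-extended double-stranded 36-bp intergenic genomic probes with negative controls. Binding intensity is the highest Masliner-normalised natural-log median intensity across replicate spots of either probe orientation, with bound protein detected by Alexa488 anti-GST antibody at 488 nm.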
row,Sequence,gcPBM binding intensity (ln)
1,TTTAAAAAAATTCATGCACACGAAATAAAAAGCACC [CACACA_site8214],9.71
2,TATATATATATATACACACACACCCTAAAAATATAT [CACACA_site1611],9.97
3,TTATATAACATTATTTGTACATATAAAATATGGATG [XGTACX_site8526],9
4,CATATATACTCATACACACACACACCGACACAGACA [CACACA_site5026],10.1
5,ATTTATAAAACAGGCACACATATAATAAATTTTATA [CACACA_site2600],9.54
6,CCTAAATAATATCTATCACACACGCATATATACATA [CACACA_site8838],9.56
7,GTTATAGAAGCATTCACACACACACCCACATACACA [CACACA_site1465],10.1
8,TTGATTTCATTTTAAGTGCATAACTAATATTATATA [GTGCAC_site9713],9.14
9,TATTTATATTTATATACACACATACATATTTATATT [CACACA_site6535],9.57
10,TATAATCATAAATACACACACATATATATATATATA [CACACA_site5224],9.54
11,AAATATTAGTAACACAGACACACAAAAAAAAAAAAA [CACACA_site2175],9.5
12,AAATAAAGGAAATAAAAAGAAACCAATTTCGAATAT [CACACA_negctrl_site953],9.57
13,CGCATACACGGACACACACACACATATATATATATA [CACACA_site4520],10.1
14,TAATAAACCAAACTAAACAATATATCAAAAAGCACA [CACACA_negctrl_site269],9.75
15,TATAAATTTATAAATAGTACATATATTTATATATAT [XGTACX_site6433],9.07
16,ACTATTTTCTTCAAAACATGCACCACATAAACATAA [TGCATGCA_site200],9.18
17,TATTTATACCTATACACACACACACGGATATTTATA [CACACA_site7123],10.2
18,ATGTTATAAAATATATGTACATATTTATATAAAATA [XGTACX_site5766],9.14
19,AAAAAAAAAAAAAATACACACATATATATATATATA [CACACA_site85],9.45
20,ATATAAAATAGACACGCACACAAAAAAAAAAAAAAA [CACACA_site3522],9.5
21,TATATATATATAAACGCATGTAATTTATACACACAT [TGCATGCA_site946],9.41
22,TCTATATAGATTTGCACACATAAAAATGCTTATATA [CACACA_site2389],9.27
23,ATTCTAAATATCAGTGCACACATTTCTACGCAAAGT [CACACA_site474],9.36
